# According to ChEMBL document CHEMBL1201862, “PubChem BioAssay data set” (2004):
# In all, about 1,200 compounds went through this assay and about 140 (12%) were called active. The rule behind the calls is not given here. The sample as a whole holds a higher share of actives than the screen did.
# Test: CFTR-F508del correctors, dose response, FRT cells, YFP quenching, cherry-pick (AID 743402)
# Format: functional, cell-based
row,SMILES,AbsAC35
1,CCN(CC)CCC(=O)Nc1cccc2c1C(=O)c1ccccc1C2=O,40.8 µM (active)
2,O=c1c(O)c(-c2cccs2)oc2ccc(Cl)cc12,30.3 µM (active)
3,COc1ccc(NC(=O)C(=O)NCC2CCCN2S(=O)(=O)c2cccs2)cc1 (stereo not given),87.6 µM (active)
4,CCc1ccc(OCCNc2cc(N3CCNC(C)C3)ccc2[N+](=O)[O-])cc1 (stereo not given),58.8 µM (active)
5,COc1ccc(C2C3=C(COC3=O)Oc3cc4c(cc32)OCO4)cc1OC (stereo not given),116 µM (active)
6,CC(=O)c1cccc(-c2ccnc3c2CC(C(=O)NCc2ccco2)O3)c1 (stereo not given),40.3 µM (active)
7,O=C(OCc1ccc(Br)cc1)c1cc([N+](=O)[O-])ccc1N1CCOCC1,28.4 µM (active)
8,COc1ccc(C2=Nn3c(nnc3-c3ccccc3OC)SC2)cc1OC1CCOC1 (stereo not given),160 µM (active)
9,CC(=O)Nc1ccc(S(=O)(=O)N2c3ccccc3C(C)=CC2(C)C)cc1,42.7 µM (active)
10,N#Cc1ccc(-c2cccs2)nc1SCc1cccnc1,107 µM (active)
